Compounds without any hit were thinned out: in the full panel of roughly 79,000, 15% have a hit. No stated cut-off is given here; in the data, active means growth inhibition above about 70%; inactive means the rest.
Key:
[1] = NCI Yeast Anticancer Drug Screen. Data for the rad50 strain (AID 155);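 further: 0% = growth of vehicle-only cultures of the same strain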; settings: S. cerevisiae rad50 strain growth inhibition; at 50.0 µM; active compounds read high
How it was run: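 Growth of the mutant yeast was measured after compound exposure and referenced to vehicle-treated cultures.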

[2] = NCI Yeast Anticancer Drug Screen. Data for the mec2-1 strain (AID 157); settings: S. cerevisiae mec2-1 strain, at 50.0 µM, active compounds read high
How it was run: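 Test agents were screened against the mec2-1 yeast strain, with defined DNA repair or cell cycle alteration. Growth was scored as inhibition against vehicle-only controls.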

[3] = NCI Yeast Anticancer Drug Screen. Data for the sgs1 mgt1 strain (AID 161);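 further: 0% = growth of cultures given vehicle only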; settings: S. cerevisiae sgs1 mgt1 strain, at 50.0 µM, active compounds read high
How it was run: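 Mutant yeast exposed to compound; growth scored against vehicle-only wells.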

[4] = NCI Yeast Anticancer Drug Screen. Data for the cln2 rad14 strain (AID 165);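 further: 0% = growth equal to vehicle treated cultures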; settings: S. cerevisiae cln2 rad14 strain, at 50.0 µM, active compounds read high
How it was run: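 Growth of compound-exposed yeast (cln2 rad14 genotype) measured and expressed as inhibition relative to vehicle.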

[5] = NCI Yeast Anticancer Drug Screen. Data for the bub3 strain (AID 167); settings: S. cerevisiae bub3 mutant strain, at 50.0 µM, active compounds read high
How it was run: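 Whole-cell yeast assay. The mutant strain was incubated with compounds, and growth inhibition was determined by comparison with vehicle-treated cells.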

[6] = NCI Yeast Anticancer Drug Screen. Data for the mlh1 rad18 strain (AID 175); settings: S. cerevisiae mlh1 rad18 strain growth inhibition; at 50.0 µM; active compounds read high
How it was run: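 In this whole-cell yeast screen, a strain with altered DNA damage repair is challenged with compound, and its growth is measured against matched vehicle-treated controls.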

Measured: growth inhibition

Cc1ccc2[nH]c3c(ncc4[nH]c5ccccc5c43)c2c1
inactive: [1] 59.3% | [2] 44.1% | [3] 62.8% | [4] 52.1% | [5] 62.9% | [6] 62%

Cc1ccc(SCC(CF)OC(C)n2cnc3c(=O)[nH]c(N)nc32)cc1 (stereo not drawn)
inactive: [1] 9.8% | [2] 6.1% | [3] -27.4% | [4] 23.4% | [5] 7.55% | [6] -46.5%

O=c1[nH]c2ccc(Cl)cc2[nH]c1=O
inactive: [1] -7.05% | [2] 5% | [3] -10.5% | [4] 0.3% | [5] -1.45% | [6] 0.9%

CCOc1c(N=Nc2ccccc2C)c(C)nn1C(=S)SC
inactive: [1] -1.2% | [2] -2.2% | [3] -15.4% | [4] 23.8% | [5] -19.4% | [6] 15.7%

Cc1cc2c(=O)c3ccccc3[nH]c2c(C(N)=O)c1C
inactive: [1] 39.5% | [2] 7.8% | [3] 1.75% | [4] -6.9% | [5] -10.5% | [6] 15.3%

Cc1cccc([B-]23OCC[N+]2(CNC(=O)c2ccccc2O)CCO3)c1 (stereo not drawn)
inactive: [1] -21.6% | [2] -19.8% | [3] -7.5% | [4] -11.6% | [5] -18.4% | [6] -16.8%

NCC1CCC(C(=O)O)CC1 (stereo not drawn)
inactive: [1] -14.4% | [2] -9.35% | [3] -10% | [4] -20.9% | [5] -24.9% | [6] -21.6%

O=[N+]([O-])c1ccc(S(=O)(=O)N/N=C/c2cccc([N+](=O)[O-])c2)cc1
inactive: [1] -8.15% | [2] -13.2% | [3] 1.1% | [4] -15% | [5] 0.35% | [6] -12.1%

[N-]=[N+]=Nc1ccccc1C(=O)NC(=O)Nc1ccccc1
inactive: [1] -14.1% | [2] 1.95% | [3] 5.5% | [4] -19.2% | [5] 2.45% | [6] -2.1%

CCCCCCCC(CC#N)(CCCCC)CCCCCC (stereo not drawn)
inactive: [1] 16.6% | [2] -10.1% | [3] 11.9% | [4] -8.3% | [5] 7.1% | [6] 26.1%

O=C(Nc1cccc(Cl)c1)Oc1ccccc1
inactive: [1] 17.6% | [2] 4.45% | [3] -4.3% | [4] 16.4% | [5] 15.3% | [6] 8.2%

Cc1ccc(O)c(C(=O)c2ccc(Cl)c(Cl)c2)c1
inactive: [1] 8.45% | [2] 13.9% | [3] 54.2% | [4] -0.9% | [5] 58.1% | [6] 11.2%

CCCCCCCCCC(=O)N/N=C\c1cccc2ccccc12
inactive: [1] 0.15% | [2] 17.9% | [3] 1.2% | [4] -14.1% | [5] 24.6% | [6] 16.9%

O=[N+]([O-])c1cc(C2ON=C(c3ccccc3)N2C23CC4CC(CC(C4)C2)C3)ccc1Cl (stereo not drawn)
inactive: [1] -9.1% | [2] 10.2% | [3] 2.7% | [4] 16% | [5] -0.85% | [6] -8.2%

CC1SC(=S)NC1=O (stereo not drawn)
inactive: [1] -16% | [2] -2.1% | [3] -10.8% | [4] -2% | [5] -10.9% | [6] -0.8%

CCC(/C=C/c1ccccc1)=N\NC(=O)c1ccc(C)cc1
inactive: [1] 9.4% | [2] 10.7% | [3] 11.7% | [4] -4.05% | [5] 15.5% | [6] 5.25%

c1ccc(N2N=NC3C4CC(C5COCC54)C32)cc1 (stereo not drawn)
inactive: [1] 4.6% | [2] -7.1% | [3] -24.9% | [4] -8.55% | [5] 0.65% | [6] -9.25%

CCCc1cc2c3c(c(=O)oc2cc1O)CCCCC3
inactive: [1] -17.9% | [2] 19.4% | [3] 4.7% | [4] -22.5% | [5] -9.8% | [6] -14.3%

Cc1cc(C(F)(F)F)cc(-n2nc(NS(=O)(=O)c3cc(C)c(Cl)cc3S)nc2N)n1
inactive: [1] 13.1% | [2] 10.1% | [3] 15.4% | [4] -2.9% | [5] 4.5% | [6] 33.5%

CC(=O)Oc1nc2ccccc2n1C(C)=O
inactive: [1] 15.3% | [2] 20.9% | [3] 20.6% | [4] -5.1% | [5] 39.5% | [6] 5.55%

c1ccc2c(c1)CCc1ccccc1N2
inactive: [1] 1.65% | [2] 13.8% | [3] -28.9% | [4] 6.45% | [5] 15.1% | [6] -3.4%

COc1cccc(CCC(=O)O)c1
inactive: [1] -11.7% | [2] -9.75% | [3] -21.6% | [4] 31% | [5] -1.45% | [6] 2.7%

Oc1cc2c(cc1C(c1ccc3c(c1)OCO3)N1CCCC1)OCO2 (stereo not drawn)
inactive: [1] -4.9% | [2] -9.35% | [3] 8.25% | [4] -27.6% | [5] 19.8% | [6] 28.4%

Nc1nc(SCc2ccccc2[N+](=O)[O-])c2[nH]cnc2n1
inactive: [1] 29.2% | [2] 22.2% | [3] 16.2% | [4] 14.1% | [5] 45.4% | [6] 34%

N#CCCc1ccc[nH]1
inactive: [1] -15.8% | [2] -8.45% | [3] -7.95% | [4] 10.6% | [5] 5.6% | [6] -5.85%

COc1ccc(C(O)(CCN2CCOCC2)c2ccc3c(c2)OCO3)cc1 (stereo not drawn)
inactive: [1] -8.4% | [2] 9.2% | [3] -7.7% | [4] -47.4% | [5] 8.6% | [6] -0.3%

CC(C)(CO)CN1CCCC1
inactive: [1] 10.3% | [2] -25.9% | [3] -4.05% | [4] 1.3% | [5] 3% | [6] 0.8%

COc1cc(OC)cc(C(=O)NN)c1
inactive: [1] 19% | [2] -2.2% | [3] 5.1% | [4] 17.4% | [5] 0.5% | [6] -18.6%

Cc1ccc([N+](=O)[O-])cc1NC(=O)Cc1ccccc1
inactive: [1] 4.05% | [2] 29.8% | [3] 1.45% | [4] -8% | [5] 18.3% | [6] 17.6%

NC(=O)NC(N)=O
inactive: [1] 13.3% | [2] -10.4% | [3] -9.95% | [4] -34.1% | [5] 18.9% | [6] 21.9%

C[Si](C)(C)c1ccc(C(N)=O)cc1
inactive: [1] 14.4% | [2] 16.4% | [3] 3.3% | [4] 8.3% | [5] 8.65% | [6] 8.7%

Nc1nc(=O)n(C2CCC(CO)O2)cc1F (stereo not drawn)
inactive: [1] 34.7% | [2] 18.1% | [3] 16.2% | [4] -2.65% | [5] 10.5% | [6] 5.05%

CC(=O)Oc1ccc(O)c(C(=O)O)c1
inactive: [1] 1.8% | [2] -7.15% | [3] -4.95% | [4] -1.35% | [5] 0.2% | [6] 17.3%

COc1ccc2c(c1)OC[C@@H]1c3cc(O)c(OCc4ccccc4)cc3O[C@]21C
inactive: [1] 9.9% | [2] 40.8% | [3] 10.3% | [4] 53.5% | [5] 21.7% | [6] -26%

CCOC(=O)c1ccnc(F)c1
inactive: [1] 3.8% | [2] -15.7% | [3] -6.15% | [4] -8.8% | [5] 1% | [6] 3.6%

O=C(CCC(=O)Nc1ccc(Cl)cc1)CC(=O)c1ccc2ccccc2c1
inactive: [1] -51% | [2] -28.9% | [3] -13.3% | [4] 8.4% | [5] -31.1% | [6] -29.9%

Cc1nc(C)c(N2CCN(CN)CC2)c(=O)[nH]1
inactive: [1] -45.2% | [2] -32.8% | [3] -48% | [4] 30.6% | [5] 14.3% | [6] -72.3%

CCC(=O)c1nc(N)[nH]c1CC
inactive: [1] -36.7% | [2] -21.6% | [3] -12.1% | [4] -44.3% | [5] -3% | [6] -6.45%

CSc1c(C)c(C)nn1-c1ccccc1
inactive: [1] -8.35% | [2] -7.6% | [3] 9.45% | [4] -1.4% | [5] 1.35% | [6] -5.75%

COC(=O)c1cc(=O)n(C)[nH]1
inactive: [1] -0.55% | [2] 4.7% | [3] 0.75% | [4] -58.2% | [5] 6.65% | [6] -1.05%

CCCCCCCCCCCCCCCCCC(=O)O
inactive: [1] -5.2% | [2] -17.4% | [3] 0.1% | [4] -5.75% | [5] -17.1% | [6] 6.05%

CCN(CC)c1ccc(C=O)cc1
inactive: [1] 6.8% | [2] -11.1% | [3] -36.5% | [4] -6.4% | [5] 13.2% | [6] -11.1%

Fc1cccc2nc(-c3ccccc3)cc(OCc3ccccc3)c12
inactive: [1] 0.9% | [2] 8.3% | [3] -30.6% | [4] -1% | [5] 11.8% | [6] -3.4%

Source: PubChem BioAssay (NCI)
